The campaign covered roughly 16,000 compounds. About 5,100 (32%) were called active. Another 25% or so got no clear call; they are omitted. This is one part of the list. Values without a mark were called inactive. The call rests on the fitted dose curve; in most records, active means well fitted curve in the direction sought with a large enough effect; inconclusive means small, poorly fitted or top-dose-only effect, or effect the other way; inactive means no such curve, though single readings can be large or run the other way.
target: Cytochrome P450 3A4 (Homo sapiens) (UniProt P08684); test: Cytochrome panel assay with activity outcomes; details: recombinant CYP, pro-luciferin dealkylation, luminescence, p450-cyp3a4; series mostly up to 57.1 µM; activity, negative = inhibition: at the top concentration
On the % scale 0 is the no-effect control and ±100 the full control effect.

Chain of Cytochrome P450 3A4 (Homo sapiens) (P08684 whole entry, looked up): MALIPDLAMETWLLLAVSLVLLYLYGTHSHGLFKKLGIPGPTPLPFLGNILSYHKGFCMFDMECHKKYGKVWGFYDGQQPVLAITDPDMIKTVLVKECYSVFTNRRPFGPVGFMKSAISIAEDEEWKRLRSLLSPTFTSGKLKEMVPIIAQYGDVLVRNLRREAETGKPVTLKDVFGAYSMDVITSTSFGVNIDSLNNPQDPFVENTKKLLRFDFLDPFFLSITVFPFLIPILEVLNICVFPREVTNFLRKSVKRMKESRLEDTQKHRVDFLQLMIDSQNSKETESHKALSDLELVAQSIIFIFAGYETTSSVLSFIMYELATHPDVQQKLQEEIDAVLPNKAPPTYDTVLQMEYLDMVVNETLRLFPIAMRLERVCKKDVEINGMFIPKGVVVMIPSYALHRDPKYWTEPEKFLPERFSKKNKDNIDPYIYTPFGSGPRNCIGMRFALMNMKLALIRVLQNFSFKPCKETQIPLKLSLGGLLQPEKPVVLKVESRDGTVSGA

Compound	activity, negative = inhibition	AC50
COc1ccc(Oc2ncc3nc(C)c(=O)n(Cc4cccs4)c3n2)cc1	–	3.16 µM (active)
Cc1ccc(NC(=O)CSCC(=O)Nc2ccc(N3CCOCC3)c(Cl)c2)cc1	–	3.55 µM (active)
Cc1cc(=O)oc2cc(O)ccc12	-8.45% [at 25.6 µM]	–
Cc1ccc2nc(-c3ccc(NC(=O)Cc4cccs4)cc3)[nH]c2c1	-7.46% [at 2.29 µM]	–
CC(C)(C)c1cc(C(=O)O)c(CN2CCCCC2)o1	-12.5%	–
Cn1cnc([N+](=O)[O-])c1Sc1nc(N)nc2c1ncn2Cc1ccccc1	-11.4% [at 11.4 µM]	–
Cn1c(=O)c2[nH]c(SCc3ccccn3)nc2n(C)c1=S	–	3.98 µM (active)
N=C1SCC(=O)N1c1nc(-c2ccccc2)cs1	0.753% [at 2.29 µM]	–
C[C@@]12CCC(=O)C=C1CC[C@@H]1[C@@H]2[C@H](O)C[C@]2(C)[C@@H]1CC[C@]2(O)C(=O)CO	-8.94% [at 25.6 µM]	–
COC(=O)C1=C(CSc2nncn2C)NC(=O)NC1c1ccc(F)cc1 (stereo not given)	-6.15%	–
COc1cccc(Nc2ncc3nc(-c4cccs4)c(=O)n(CCC#N)c3n2)c1	–	6.31 µM (active)
O=C(C/C=N/OCc1ccc(Cl)cc1Cl)c1ccc(Cl)cc1	–	25.1 µM (active)
COC(Cc1nnc(SC)n1-c1ccc(Cl)cc1)OC	-7.38%	–
N#Cc1ccc(C(c2nnnn2C2CCCC2)N2CCC(Cc3ccccc3)CC2)cc1 (stereo not given)	–	4.47 µM (active)
C[N+]1(C)CCC[C@@H](OC(=O)C(O)(c2ccccc2)c2ccccc2)C1	-1.21% [at 25.6 µM]	–
C[C@@H]1C[C@H](C)CN(S(=O)(=O)c2cc(Cl)c(Oc3ccc([N+](=O)[O-])cc3Cl)c(Cl)c2)C1	-9.23% [at 11.4 µM]	–
C/C(Cn1nc([N+](=O)[O-])cc1C)=N\NC(=O)c1ccc(O)cc1O	-3.84% [at 2.29 µM]	–
FC(F)(F)c1ccc(/C=N/N2CCN(Cc3cccc4ccccc34)CC2)cc1	15.5% [at 2.29 µM]	–
O=C(COc1cccc2ccccc12)N1c2ccccc2CCc2ccccc21	–	7.94 µM (active)
O=C(CCc1ccccc1)NCc1cccnc1	–	5.01 µM (active)
C=C(C)c1cccc(C(C)(C)NC(=O)Nc2cc(C)ccc2OC)c1	–	10 µM (active)
CCc1nnc(NC(=O)C2Cc3ccccc3CN2S(=O)(=O)c2ccc(C)cc2)s1 (stereo not given)	–	6.31 µM (active)
CCOC(=O)c1cc2sc(C)cc2n1CCCN1C(=O)c2ccccc2C1=O	–	3.16 µM (active)
COC(=O)c1cnn(C(=O)c2ccccc2Br)c1N	9.7%	–
CS(=O)(=O)Nc1cccc(-c2cncnc2NCc2cccnc2)c1	–	1 µM (active)

Compound	activity, negative = inhibition	AC50
NC(N)=NC(N)=Nc1c(F)c(F)c(F)c(F)c1F	-1.13% [at 11.4 µM]	–
CSc1ccc(NC(=O)NCCN2CCc3ccccc3C2)cc1	-27.6%	–
COc1ccc(C)cc1NC(=O)c1cc2cc3ccc(C)cc3nc2o1	-12.1%	–
CCOC(=O)C1CCCN(C(=O)/C=C/c2cccc([N+](=O)[O-])c2)C1 (stereo not given)	3.28% [at 2.29 µM]	–
Cc1ccc(C(=O)Nc2ccccc2Oc2ccccc2)cc1[N+](=O)[O-]	-22.4%	–
O=C(O)/C=C\C(=O)Nc1ccccn1	-10.9% [at 11.4 µM]	–
COc1cccc(-c2nc(CS(=O)(=O)CC(=O)NCCCOC(C)C)c(C)o2)c1	–	7.94 µM (active)
O=C(Cn1nnc2ccccc21)N/N=C\C=C\c1ccccc1	-3.42%	–
COc1ccc(NC(=O)N2CCCC3(CCN(S(C)(=O)=O)CC3)C2)cc1	–	31.6 µM (active)
CC(C)(C)NC(=O)NC(=O)CSc1nnc2ccccn12	13.5%	–
Cc1ccc(/C=C/C(=O)N2CC(C)CC(C)C2)o1 (stereo not given)	9.56%	–
Cc1cccc(CNc2cc(-c3c(C)noc3C)ncn2)c1	–	5.01 µM (active)
NC(=S)N/N=C/c1ccccc1OCc1cccc(Cl)c1	-18.2% [at 2.29 µM]	–
COc1ccc(CCNC(=O)CCCCCN2C(=O)c3ccccc3C2=O)cc1	–	6.31 µM (active)
CCS(=O)(=O)N1CCC(C(=O)NCCCN2CCN(c3ccccc3F)CC2)CC1	-9.39%	–
O=c1c(-c2nnc(SCc3ccc(Cl)cc3Cl)o2)cccn1Cc1ccccc1	–	22.4 µM (active)
Cc1ccc(C)c(NC(=O)Cn2nnc(C(=O)Nc3c(C)cccc3C)c2N)c1	–	12.6 µM (active)
O=C1C[C@@H](O)[C@@H](O)[C@H]2[C@@H]3C(=O)N(Cc4ccc5c(c4)OCO5)C(=O)[C@@H]3CC[C@H]12	–	3.98 µM (active)
COc1cccc(Nc2ncc3nc(-c4cc(F)cc(F)c4)c(=O)n(CCC#N)c3n2)c1	–	10 µM (active)
Cc1ccc(/C=N/n2c(COc3ccccc3)n[nH]c2=S)s1	14.5%	–
CCOc1ccccc1Oc1coc2cc(OC)ccc2c1=O	20.6%	–
Cc1ccc(NC(=O)CCc2ccc(S(=O)(=O)NC3CCCCC3)cc2)cc1	–	0.891 µM (active)
CCOC(=O)C1=C(CSc2nc3ccccc3s2)NC(=O)NC1c1cc(C)ccc1C (stereo not given)	–	4.47 µM (active)
O=C(Cn1nnc2ccccc21)N1CCCCC1	-1.52%	–
COc1ccccc1CCn1c(=O)c(CCc2ccccc2)nc2cncnc21	–	3.16 µM (active)

Compound	activity, negative = inhibition	AC50
CC(=O)N1c2ccc(S(=O)(=O)CCC(=O)O)cc2CC1C (stereo not given)	-7.01%	–
CC(=O)N1CCC2(CC1)CCN(c1cccc(-c3ccccc3)c1)CC2	-17.6%	–
CN(Cc1ccco1)c1ncncc1-c1cccnc1	–	2.51 µM (active)
CC(C)C(=O)Nc1ccc(NC(=O)c2cccnc2)cn1	-22.6%	–
CCc1c(C)c(C#N)c2nc3ccccc3n2c1N1CCN(c2cc(C)ccn2)CC1	-1.59%	–
COc1cc(C(=O)NCc2cccc3ccccc23)cc(Cl)c1OC	–	10 µM (active)
N[C@H](C(=O)O)[C@@H](O)c1cnc[nH]1	-12.3% [at 11.4 µM]	–
Cc1ccc(NC(=S)Nc2nc(CC(=O)Nc3ccccc3)cs2)cc1	–	6.31 µM (active)
CCNc1ncc2nc(-c3ccc(F)cc3)c(=O)n(CCOC)c2n1	13.3%	–
COc1cccc(N=Cc2c[nH][nH]c2=O)c1	–	14.1 µM (active)
CN(C)CCn1nnnc1SCC1=C(C(=O)O)N2C(=O)[C@@H](NC(=O)Cc3csc(N)n3)[C@@H]2SC1	-0.668% [at 25.6 µM]	–
Cc1ccc(C)c(NC(=S)N(CCc2nc3cc(C)c(C)cc3[nH]2)Cc2cccnc2)c1	–	2.51 µM (active)
O=C(N/N=C/c1ccco1)c1ccc(Br)o1	-15.3%	–
CS(=O)(=O)N1CCC2(CCN(C(=O)Nc3cccc(F)c3)CC2)CC1	–	inactive
O=C(O)CCc1ccc(-c2ccc(Cl)cc2)n1CCC(=O)O	-1.68%	–
CCN(CC)C[C@@H](O)c1ccc2ccc3ccccc3c2c1	-25.1% [at 11.4 µM]	–
OCCSCc1cc(Cl)cc(Cl)c1O	-27.9% [at 11.4 µM]	–
COc1cccc(NC(=S)N(CCc2nc3cc(C)c(C)cc3[nH]2)Cc2cccnc2)c1	–	2.51 µM (active)
CC(=O)Nc1ccc(S(=O)(=O)N2CCN(c3nc(NC4CCCC4)c4ccccc4n3)CC2)cc1	–	3.16 µM (active)
O=C(N/N=C\c1ccc(-c2ccccc2[N+](=O)[O-])o1)C1COc2cc3ccccc3cc2O1 (stereo not given)	–	17.8 µM (active)
CN1[C@@H](CC(=O)c2ccccc2)CCC[C@@H]1C[C@@H](O)c1ccccc1	-4.36%	–
Cc1ccc(-c2nn3c(C)nnc3c3ccccc23)cc1S(=O)(=O)NCCN1CCOCC1	–	8.91 µM (active)
N=C(N)C(N=Nc1ccccc1)C(=N)N (stereo not given)	-1.93% [at 11.4 µM]	–
COc1cc2c(cc1OC)CN(C(=S)Nc1ccccc1)CC2	–	12.6 µM (active)
CN(C)CCNC(=S)Nc1cccc(Cl)c1	21.6%	–

Compound	activity, negative = inhibition	AC50
CCCC[C@@H]1C[C@H]1C(NC(=O)Cc1ccccc1)c1ccc(Cl)cc1 (stereo not given in full)	–	2.51 µM (active)
CNc1cc(-c2ccccc2CN(C)C)ncn1	-0.857%	–
COc1ccc(NC(=O)CSc2ccc3c4c(cccc24)C(=O)c2ccccc2-3)cc1	–	1 µM (active)
O=c1c([N+](=O)[O-])cc(C(F)(F)F)cn1Cc1c(Cl)cccc1Cl	–	14.1 µM (active)
CC(C)C(=O)NC(=S)Nc1ccccc1C(=O)Nc1ccccc1	11.2% [at 2.29 µM]	–
COc1ccc(NC(=O)N2CCCC2C(=O)Nc2ccccc2)cc1 (stereo not given)	-9.78%	–
COc1cccc(-c2cncnc2N(C)Cc2ccco2)c1	–	2.51 µM (active)
COC(=O)c1nn(-c2ccccc2)c(=O)cc1Oc1ccccc1	-20.9% [at 11.4 µM]	–
Cn1c(=O)c2cc(S(=O)(=O)NCCC(=O)NCCc3ccc(Cl)cc3)ccc2n(C)c1=O	–	12.6 µM (active)
O=C(CCCCn1c(=S)[nH]c2ccsc2c1=O)NCc1ccco1	–	7.08 µM (active)
CCOC(=O)c1ccc(Nc2nc(-c3cccnc3)nc3ccccc23)cc1	–	11.2 µM (active)
COc1ccc(COC(=O)N/N=C2/C[C@@H](O)[C@@H](O)[C@@H]3[C@@H]4C(=O)N(c5cccc(Oc6ccccc6)c5)C(=O)[C@H]4CC[C@H]23)cc1	–	3.16 µM (active)
COc1cccc2cc(NC(=O)C3CCCCC3)c(=O)oc12	-11.8%	–
C=CCn1cc(/C=N\NC(=O)c2cc3c(ccc4ccccc43)o2)c2ccccc21	–	10 µM (active)
Cc1occc1C(=O)NNC(=O)Cc1ccccc1	-19.8%	–
O=C(NNC(=O)c1ccccc1-n1cccc1)c1ccccc1	-20.3%	–
C=CCOC(=O)/C(=C\c1cccc2ccccc12)NC(=O)c1ccccc1	–	0.2 µM (active)
CC(C)(CNC(=O)c1ccc([N+](=O)[O-])c(Cl)c1)CNC(=O)c1ccc([N+](=O)[O-])c(Cl)c1	–	8.91 µM (active)
O=C(CSc1ccc(Cl)cc1)Nc1ccc(N2CCN(c3ccccc3)CC2)c(F)c1	-28.4%	–
COc1ccccc1-c1cncnc1NCCc1cnc[nH]1	–	0.398 µM (active)
NC(=O)c1ccc(C2SCC(=O)N2Cc2ccccc2)cc1 (stereo not given)	8.69%	–
COCCNc1ccnc(-c2ccccc2C)n1	-23.5%	–
N#Cc1c(-n2ccnc2)cccc1-n1ccnc1	–	2 µM (active)
OC[C@@H]1O[C@H](n2cnc3c(/C=C(\O)c4ccccc4)ncnc32)[C@H](O)[C@@H]1O	-15.3% [at 11.4 µM]	–
O=C(/C=C/c1cc2c(cc1Br)OCO2)NCc1ccc(Cl)cc1	–	2.51 µM (active)
